These results are taken from the supplement of paper PMC3414501.

Assay [1] relates to S. cerevisiae SK1 pCDA2-eGFP (USY613), sporulating. The assay is described as follows: CDA2-GFP sporulation assay sensitivity score (z-score vs DMSO controls); higher = stronger inhibition of sporulation, active = hit call of the paper.
The test system of assay [2] is S. cerevisiae NKY1551 his4x/his4B, sporulating. The assay is described as follows: HIS4 meiotic recombination assay sensitivity score (z-score vs DMSO controls); higher = stronger inhibition of sporulation/recombination, active = hit call of the paper.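 Further: active if sensitivity score above 5.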
Assay [3] has as its system S. cerevisiae AD1-9 (efflux-pump deficient), vegetative growth in YPD. The assay is described as follows: growth sensitivity score (doubling time z-score vs DMSO controls); higher = slower growth, strongly negative scores also mark growth inhibition (complete suppression), active = hit call of the paper. The gist of the method:
(§1)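 Rich medium in microtiter plates was seeded with Saccharomyces cerevisiae strains BY4741 and AD1-9 at an OD600 of 0.065, and compounds were added as a 1:100 dilution of DMSO stock. A Tecan GENios reader recorded optical density every 15 min for 24 hours, with eight solvent-only wells in each experiment. Average doubling time was the time to reach a set generation point divided by generation number. The growth sensitivity score was the compound mean minus the solvent-only mean, divided by the solvent-only standard deviation.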

Assay [4] concerns S. cerevisiae BY4741 (wild-type), vegetative growth in YPD. The assay is described as above. The gist of the method:
as §1

Where a name gives a salt, the structure may show the parent alone.
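Wherever CDA2-GFP sporulation assay sensitivity score (z-score vs DMSO controls) is given: active if sensitivity score above 5.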

Turning to `CN1CCC(=C2c3ccccc3C=Cc3ccccc32)CC1` [Cyproheptadine hydrochloride] (stock concentration (mM, diluted 1:100): 10), the “CDA2-GFP sporulation assay sensitivity score” value in assay [1] is 14 (active). In addition, the “HIS4 meiotic recombination assay sensitivity score” value in assay [2] was 6.95 (active). The growth sensitivity score in assay [3] was 9.58 (active); in assay [4], 3.38 (active).
Consider `C#C[C@]1(O)CC[C@H]2[C@@H]3CCc4cc(OC)ccc4[C@H]3CC[C@@]21C` [Mestranol] (stock concentration (mM, diluted 1:100): 10), for which the “CDA2-GFP sporulation assay sensitivity score” value in assay [1] is 4.85 (inactive). In assay [2], the “HIS4 meiotic recombination assay sensitivity score” value is -0.79 (inactive). Further, the growth sensitivity score in assay [3] was 3.53 (active); in assay [4] it was 0.8 (inactive).
On the same counts, the results for `C[C@H]1O[C@H](O[C@H]2[C@H](O)[C@@H](O)[C@@H](O[C@H]3[C@H](O)[C@@H](O)C(O)O[C@@H]3CO)O[C@@H]2CO)[C@H](O)[C@@H](O)[C@@H]1N[C@H]1C=C(CO)[C@@H](O)[C@H](O)[C@H]1O` (stereo not given in full) [Acarbose] (stock concentration (mM, diluted 1:100): 10) are 0.28 (inactive), -0.56 (inactive), -2.1 and -1.13 (inactive).
As for `CCOC(=O)[C@H](CCc1ccccc1)N[C@H]1CCc2ccccc2N(CC(=O)O)C1=O` [Benazepril hydrochloride] (stock concentration (mM, diluted 1:100): 9.2), the “CDA2-GFP sporulation assay sensitivity score” value in assay [1] is -1.49 (inactive). Moreover, the “HIS4 meiotic recombination assay sensitivity score” value in assay [2] is 0.2 (inactive). In addition, the growth sensitivity score in assay [3] was 1.33 (inactive); in assay [4], 1.72 (inactive).
`CN1CCC(=C2c3ccccc3CC(=O)c3sccc32)CC1` [Ketotifen fumarate] (stock concentration (mM, diluted 1:100): 8.9): the “CDA2-GFP sporulation assay sensitivity score” value in assay [1] is 4.44 (inactive). The “HIS4 meiotic recombination assay sensitivity score” value in assay [2] was 2.1 (inactive). Moreover, the results for the growth sensitivity score in assay [3] and in assay [4] were -0.77 (inactive) and 0.49 (inactive), respectively.
As to `OCc1cc(C(O)CNCCCCCCOCCCCc2ccccc2)ccc1O` (stereo not given) [Salmeterol] (stock concentration (mM, diluted 1:100): 10), the “CDA2-GFP sporulation assay sensitivity score” value in assay [1] was 10.5 (inactive). Further, the “HIS4 meiotic recombination assay sensitivity score” value in assay [2] is 0.79 (inactive). Moreover, the figures for the growth sensitivity score in assay [3] and in assay [4] were 41.2 (active) and 3.81 (active), respectively.
Consider `C=CC1=C(C(=O)O)N2C(=O)[C@@H](NC(=O)/C(=N\O)c3csc(N)n3)[C@H]2SC1` [Cefdinir] (stock concentration (mM, diluted 1:100): 10), for which the “CDA2-GFP sporulation assay sensitivity score” value in assay [1] was 3.95 (inactive). Further, the “HIS4 meiotic recombination assay sensitivity score” value in assay [2] was 0 (inactive). Also, the values for the growth sensitivity score in assay [3] and in assay [4] were -1.07 (inactive) and -0.67 (inactive), respectively.
On the same counts, the results for `Cc1nc2ccccn2c(=O)c1CCN1CCC(C(=O)c2ccc(F)cc2)CC1` [Pirenperone] (stock concentration (mM, diluted 1:100): 10) are 13.6 (active), 2.21 (inactive), -0.84 (inactive) and -0.59 (inactive).
`CN(CCOc1ccc(CC2SC(=O)NC2=O)cc1)c1ccccn1` (stereo not given) [Rosigltazone hydrochloride] (stock concentration (mM, diluted 1:100): 8.2): in assay [1], the “CDA2-GFP sporulation assay sensitivity score” value was -0.4 (inactive). In assay [2], the “HIS4 meiotic recombination assay sensitivity score” value was 2.69 (inactive). The growth sensitivity score in assay [3] was 0.66 (inactive); in assay [4], 2.48 (active).
On the same counts, the results for `CN1C2CCCC1CC(NC(=O)c1nn(C)c3ccccc13)C2` (stereo not given) [Granisetron hydrochloride] (stock concentration (mM, diluted 1:100): 9) are 2.25 (inactive), 0.28 (inactive), -1.22 (inactive) and -0.57 (inactive).
Take `CC1CCN(CCCC(=O)c2ccc(F)cc2)CC1` [Metylperon] (stock concentration (mM, diluted 1:100): 10): in assay [1], the “CDA2-GFP sporulation assay sensitivity score” value is 4.44 (inactive). In assay [2], the “HIS4 meiotic recombination assay sensitivity score” value was 0.9 (inactive). The growth sensitivity score in assay [3] was 1 (inactive); in assay [4], 1.93 (inactive).
Regarding `COc1ccc(CC2c3cc(OC)c(OC)cc3CC[N+]2(C)CCC(=O)OCCCCCOC(=O)CC[N+]2(C)CCc3cc(OC)c(OC)cc3C2Cc2ccc(OC)c(OC)c2)cc1OC` (stereo not given) [Atracurium besylate] (stock concentration (mM, diluted 1:100): 10), the “CDA2-GFP sporulation assay sensitivity score” value in assay [1] was 17.9 (active). Besides, the “HIS4 meiotic recombination assay sensitivity score” value in assay [2] is 0.87 (inactive). The values for the growth sensitivity score in assay [3] and in assay [4] were -2.52 and -0.31 (inactive), respectively.
In the case of `CC=CC(=O)N(CC)c1ccccc1C` [Crotamiton] (stock concentration (mM, diluted 1:100): 10.3), the “CDA2-GFP sporulation assay sensitivity score” value in assay [1] was 2.32 (inactive). Besides, the “HIS4 meiotic recombination assay sensitivity score” value in assay [2] is 3.54 (inactive). Further, the values for the growth sensitivity score in assay [3] and in assay [4] were 0.99 (inactive) and -0.07 (inactive), respectively.
`C#C[C@]1(O)CC[C@H]2[C@@H]3CCC4=CC(=O)CC[C@@H]4[C@H]3CC[C@@]21CC` [Levonorgestrel] (stock concentration (mM, diluted 1:100): 10): in assay [1], the “CDA2-GFP sporulation assay sensitivity score” value is 0.19 (inactive). The “HIS4 meiotic recombination assay sensitivity score” value in assay [2] was -2.79 (inactive). The values for the growth sensitivity score in assay [3] and in assay [4] were -0.41 (inactive) and 0.89 (inactive), respectively.
`CNCC[C@H](Oc1cccc2ccccc12)c1cccs1` [Duloxetine hydrochloride] (stock concentration (mM, diluted 1:100): 8.9): the “CDA2-GFP sporulation assay sensitivity score” value in assay [1] is 16.3 (active). The “HIS4 meiotic recombination assay sensitivity score” value in assay [2] was 7.17 (active). In addition, the growth sensitivity score in assay [3] is 33.3 (active); in assay [4], 21.8 (active).
